Data on 15 compounds can be found in PubChem BioAssay (NCATS).

Test [1] is described as follows: qHTS for H2AX Agonists against the NCATS CANVASS Library (AID 1347378). To be noted: CHO-K1 H2AX phosphorylation, HTRF TR-FRET, 3 h. The method, boiled down:
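CHO-K1 cells were plated overnight at 37C, then exposed to compounds (concentration series, 0.76% DMSO final) for 3 hr at 37C. Lysates received Eu-cryptate anti-pH2AX (S139) and d2 anti-H2AX antibodies; after 24 hr at room temperature, TR-FRET 665/620 nm ratio was read.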

The nature of test [2]: qHTS for Inflammasome Signaling Inhibitors: IL-1-beta AlphaLISA screen against the NCATS CANVASS Library (AID 1347379). To be noted: THP-1 LPS/ATP, IL-1B AlphaLISA secretion, 16 h. The procedure, abridged: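 Human THP-1 cells were pretreated 1 hr at 37 °C with compounds (up to 57.5 uM final), then stimulated with LPS (250 ng/mL final) and ATP (1.25 mM final). Secreted IL-1B was read by AlphaLISA after 16 hr.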
Background: Quantitative high-throughput screening tests each substance at several concentrations.

The nature of test [3]: Inflammasome Signaling qHTS Counterscreen: IL-1-beta AlphaLISA counterscreen against the NCATS CANVASS Library (AID 1347381). The procedure, abridged: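 To flag interference with the AlphaLISA read-out, a known amount of purified IL-1-beta (4 pg) replaced cell supernatant. Detection used anti-IL-1-beta acceptor beads, biotinylated antibody and streptavidin donor beads at room temperature.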

Test [4] can be described thus: qHTS assay for small molecule disruptors of mitochondrial membrane potential screened against the NCATS CANVASS Library (AID 1347389). To be noted: HepG2 mitochondrial membrane potential, m-MPI red/green ratio, 1.5 h. The method, boiled down: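 Compounds tested in 11-point qHTS series on HepG2 cells for 1 hr; membrane-potential dye added for 30 min at 37C. Lower red-to-green ratio indicates loss of potential.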

Test [5] is described as follows: Secretion counterscreen for inhibitors of the SERCaMP assay screened against the NCATS CANVASS Library (AID 1347390). The conditions noted are these: SH-SY5Y constitutive GLuc secretion, luminescence, 20 h. The method, boiled down: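 SH-SY5Y cells expressing constitutively secreted GLuc, 1000 cells/well, attached 4 h at 37C, then exposed to compounds (0.001 - 77 uM, 11-pnt series) for 20 h. Coelenterazine added; luminescence read to flag secretory-pathway interferers.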
On the technique in general: Counterscreens check selectivity or assay interference.

Test [6] in a line: qHTS for activators of Nrf2/ARE signaling pathway screened against the NCATS CANVASS Library (AID 1347391). To be noted: ARE-bla HepG2, beta-lactamase reporter, 16 h. The method, boiled down:
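Cells carrying an ARE-driven beta-lactamase reporter (HepG2 background) are dosed for 16 h, then stained with CCF4. Cell viability in the same wells is measured by CellTiter-Glo luminescence.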

A short description of test [7]: qHTS for inhibitors of ER calcium dysfunction: SERCaMP assay screened against the NCATS CANVASS Library (AID 1347393). The conditions noted are these: SH-SY5Y GLuc-SERCaMP (Gaussia luciferase released on ER calcium loss) secretion, thapsigargin, luminescence. The procedure, abridged:
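qHTS in SH-SY5Y reporter cells: 16 h compound pretreatment, 4 h thapsigargin, then secreted Gaussia luciferase measured by luminescence.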

Test [8] is described as follows: Vero-766 cells viability qHTS against the NCATS CANVASS Library: Counterscreen for Zika virus inhibition assay (AID 1347394). The conditions noted are these: Vero 766 viability, CellTiter-Glo luminescence, 72 h. The method, boiled down:
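Uninfected Vero 766 (African green monkey) cells, 1000/well, attached overnight, then exposed 72 h at 37C to compounds (11-point qHTS). Viability read by CellTiter-Glo luminescence; media-only wells served as 100% inhibition.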

The nature of test [9]: qHTS for inhibitors of Wild type Zika virus screened against the NCATS CANVASS Library (AID 1347396). The method, boiled down: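 Vero 766 cells, 1000/well, o/n attach; cpds pin-transferred (11-pt qHTS); WT Zika added; 72 h, 37C, 5% CO2; CellTiter Glo lumi. Uninfected + vehicle = 100% inhibition.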
A short description of test [10]: Viability qHTS for inhibitors of the SERCaMP assay screened against the NCATS CANVASS Library (AID 1347400). The conditions noted are these: SH-SY5Y SERCaMP cells viability, CellTiter-Glo, 48 h. The procedure, abridged: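 Cytotoxicity counter-screen: ATP content (CellTiter-Glo luminescence) of SH-SY5Y-GLuc SERCaMP MJH297 cells after 48 h at 37C with compounds in an 11-point qHTS series.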

A short description of test [11]: Redox Reaction Profiling qHTS: Assay Interference Panel against the NCATS CANVASS Library (AID 1347401). The method, boiled down: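 Resazurin (5 uM) conversion to resorufin measured with 200 uM DTT in 50 mM HEPES pH 7.3, 50 mM NaCl. Compounds tested in 11-point qHTS series. Fluorescence (ex 525/em 598 nm) read before and after 15 min dark incubation.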
Test [12] has as its target Calcium and integrin-binding protein 1 (Homo sapiens) (UniProt Q99828). The test is described as follows: Primary qHTS for Identification of Calcium Integrin Binding Protein 1 (CIB1) Competitor (AID 1508620). The method, boiled down: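 Fluorescence polarization competition: CIB1-GST (1 uM final) preincubated with compound 15 min at room temperature, then FITC-labeled alphaIIb peptide (100 nM final) added for another 15 min. Polarization read at Ex 480/Em 540.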

The nature of test [13]: qHTS for inhibitors of adenylyl cyclases using a fission yeast platform: a pilot screen against the NCATS LOPAC library (AID 1347410). The method, boiled down:
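S. pombe CHP2027 (AC9-GNAS-PDE4D2) carrying a PKA-repressed fbp1-GFP reporter was exposed to LOPAC compounds (final up to 57 µM) for 18 h at 30C in the dark, in EMM with histidine, lysine and uracil; GFP gain-of-signal read by laser scanning cytometry.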

In test [14] the target is Calcium and integrin-binding protein 1 (Homo sapiens) (UniProt Q99828). The test is described as follows: Validation qHTS for Identification of Calcium Integrin Binding protein 1 (CIB1) Competitor (AID 1508618). The procedure, abridged: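 CIB1-GST (1 uM final) in 5 mM HEPES pH 7.4, 125 mM NaCl, 5 mM CaCl2, 0.01% Tween20 was preincubated 15 min at room temperature with compound (up to 114 uM), then FITC-alphaIIb peptide (100 nM) added for 15 min; fluorescence polarization read.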
Calcium and integrin-binding protein 1 (Homo sapiens), sequence (Q99828 whole entry, looked up): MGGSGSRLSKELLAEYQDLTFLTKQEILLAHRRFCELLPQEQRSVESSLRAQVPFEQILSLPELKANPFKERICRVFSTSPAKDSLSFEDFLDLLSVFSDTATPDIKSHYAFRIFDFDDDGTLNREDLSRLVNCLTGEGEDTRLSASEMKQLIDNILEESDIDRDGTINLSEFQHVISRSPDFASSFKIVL

The nature of test [15]: qHTS to identify inhibitors of the type 1 interferon - major histocompatibility complex class I in skeletal muscle: primary screen against the NCATS Mechanism Interrogation Plate v5.0 (MIPE) Libary (AID 1347411). The method, boiled down: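 Cells were genome-edited human myoblasts carrying a HiBit tag on endogenous HLA-B. They were treated with IFN-beta (4.0 ng/ml) and titrated compounds (top 46 uM) for 24 hrs before lytic HiBiT detection.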

Test [16] deals with Protein phosphatase 1D (Homo sapiens) (UniProt O15297). The test is described as follows: RapidFire Mass Spectrometry qHTS Assay for Modulators of WT P53-Induced Phosphatase 1 (WIP1) (AID 1347424). The method, boiled down:
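WIP1 (10 nM final) was preincubated 1 h at room temperature with compounds in Tris-HCl pH 7.5, 30 mM MgCl2, TCEP, EGTA, BSA; 2 uM VEPPL-pS-QETFS phosphopeptide was added for 5 min, quenched with formic acid, and dephosphorylated product quantified by RapidFire MS.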

Test [17] has the same target. The test is described as follows: Rhodamine-PBP qHTS Assay for Modulators of WT P53-Induced Phosphatase 1 (WIP1) (AID 1347425). The procedure, abridged: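 Read-out: Rhodamine-PBP fluorescence (ex 525/em 598 nm) for released Pi, read each minute for 11 min after adding 10 uM VEPPL-pS-QETFS; signal taken as f1 minus pre-substrate f0. Enzyme 5 nM WIP1 with 1 hr room-temperature compound preincubation.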

The nature of test [18]: Primary qHTS for inhibitors of La Crosse Virus (LACV) - induced cell death in SH-SY5Y cells (AID 1508616). The procedure, abridged: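 Readout was luminescence from ATPLite 1step added after a 6-day LACV infection (0.01 MOI) of SH-SY5Y cells that had received pin-transferred compound 24 hr after seeding.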
Test [19] concerns the target Calcium and integrin-binding protein 1 (Homo sapiens) (UniProt Q99828). The test is described as follows: Confirmatory qHTS for Identification of Calcium Integrin Binding Protein 1 (CIB1) Competitor (AID 1508617). The conditions noted are these: CIB1 binding competition assay, biochemical qHTS. The procedure, abridged: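 Fluorescence polarization competition: CIB1-GST (1 uM final) in 5 mM HEPES pH 7.4, 125 mM NaCl, 5 mM CaCl2, 0.01% Tween20 preincubated 15 min RT with compound (up to 114 uM), then FITC-alphaIIb peptide (100 nM) added, 15 min RT.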

Records with an inconclusive call do not appear. Calls of active or inactive are those of the source. Calls come from the whole dose curve; as a rule, active = well fitted curve in the direction sought with a large enough effect; inconclusive = small, poorly fitted or top-dose-only effect, or another doubt; inactive = no such curve, though single readings can be large; an effect the other way counts as inactive or inconclusive.

Protein phosphatase 1D (Homo sapiens), sequence (O15297 whole entry, looked up): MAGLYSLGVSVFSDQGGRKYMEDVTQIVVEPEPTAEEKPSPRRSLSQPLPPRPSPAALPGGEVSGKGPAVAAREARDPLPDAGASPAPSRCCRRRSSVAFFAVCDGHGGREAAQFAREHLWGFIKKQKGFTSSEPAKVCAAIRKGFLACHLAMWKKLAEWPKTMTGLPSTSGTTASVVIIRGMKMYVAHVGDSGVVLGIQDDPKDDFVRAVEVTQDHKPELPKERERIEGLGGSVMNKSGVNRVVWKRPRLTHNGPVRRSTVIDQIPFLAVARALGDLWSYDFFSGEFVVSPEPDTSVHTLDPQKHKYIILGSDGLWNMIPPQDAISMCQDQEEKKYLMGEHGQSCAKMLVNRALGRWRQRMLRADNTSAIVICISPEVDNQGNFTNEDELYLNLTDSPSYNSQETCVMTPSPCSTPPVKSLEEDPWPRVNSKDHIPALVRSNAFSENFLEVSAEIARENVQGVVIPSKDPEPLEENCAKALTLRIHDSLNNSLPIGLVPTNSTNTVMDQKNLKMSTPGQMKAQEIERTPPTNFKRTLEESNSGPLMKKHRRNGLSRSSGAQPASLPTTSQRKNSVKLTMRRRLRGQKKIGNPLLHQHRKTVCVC

With `C=C1C(=O)O[C@H]2[C@H]1CC/C(C)=C/CC[C@@]1(C)O[C@@H]21`, the Potency in [1] is 4.86 µM (active); in [2], 5.44 µM (active); in [4], 20.9 µM (active); in test [5], 15.3 µM (active); in test [6], 2.09 µM (active); in test [7], 1.72 µM (active). For the same compound, the Potency in test [8] was 29.5 µM (active); in [10] it was 13.5 µM (active). For the same compound, the outcome in [3], in test [9] and in [11] was inactive. Moreover, the Potency entry in test [12] is “inactive”.
In the case of `CC[C@]1(O)CC2CN(CCc3c([nH]c4ccccc34)[C@@](C(=O)OC)(c3cc4c(cc3OC)N(C)[C@H]3[C@@](O)(C(=O)OC)[C@H](OC(C)=O)[C@]5(CC)C=CCN6CC[C@]43[C@@H]65)C2)C1` (stereo not given in full), the result in [13] and in test [14] was inactive. Moreover, in test [12], the Potency entry was “inactive”.
On to `COc1cc2ncnc(Nc3ccc(F)c(Cl)c3)c2cc1NC(=O)/C=C/CN1CCCCC1`, for which, in test [15], the Potency is 7.39 µM (active). For the same compound, the Potency result in test [12] is “inactive”.
On the same counts, the results for `CCN1CCN(Cc2ccc(NC(=O)c3ccc(C)c(NC(=O)c4cncc(-c5cccs5)c4)c3)cc2C(F)(F)F)CC1` are 2.94 µM (active) and “inactive”.
As to `Cc1ccc(NC(=O)Nc2cc(C(F)(F)F)ccc2F)cc1Nc1ccc2c(c1)NC(=O)/C2=C\c1ccc[nH]1`, the Potency in [15] is 23.4 µM (active). Moreover, the Potency result in test [12] is “inactive”.
`CC[C@H](NC(=O)[C@H](CS(=O)(=O)CC1CC1)N[C@@H](c1ccc(F)cc1)C(F)(F)F)C(=O)C(=O)NC1CC1`: the Potency result in test [15] and in test [12] was “inactive” in each case.
Take `CCCCNc1ncc2c(-c3ccc(CN4CCN(C)CC4)cc3)cn(C3CCC(O)CC3)c2n1` (stereo not given): the Potency in test [15] is 9.3 µM (active). Moreover, the Potency result in [12] is “inactive”.
On the same counts, the results for `CC(C)(C)C(=O)CN1C(=O)[C@H](NC(=O)Nc2cccc(C(=O)O)c2)CN(C2CCCCC2)c2ccccc21` are “inactive” and “inactive”.
Regarding `CN1CCN(C2CCC(n3cc(-c4ccc(Oc5ccccc5)cc4)c4c(N)ncnc43)CC2)CC1` (stereo not given), the Potency in test [15] was 11.7 µM (active).
In the case of `CCC(C(=O)O)c1ccc(N2Cc3ccccc3C2=O)cc1` (stereo not given), the Potency result in test [16] and in test [12] was “inactive” throughout. Moreover, the compound was called inactive in test [17] and in test [18].
Regarding `CCc1cnn2c(NCc3ccc[n+]([O-])c3)cc(N3CCCCC3CCO)nc12` (stereo not given), the Potency entry in test [12] was “inactive”.
For `Nc1ccc(/C=C/C(=O)NCc2cc3cc(-c4ccc(C(=O)N5CCC(F)(F)CC5)cc4)cc(-c4ccc(F)cc4)c3o2)cn1`, the Potency entry in test [15] and in test [12] was “inactive” each time.
With `Cc1ccc([N+](=O)[O-])cc1S(=O)(=O)N(C)/N=C/c1cnc2ccc(Br)cn12`, the Potency in test [15] was 0.104 µM (active). The Potency entry in test [12] is “inactive”.
As for `CCN(CC)CCN(Cc1ccc(-c2ccc(C(F)(F)F)cc2)cc1)C(=O)Cn1c(SCc2ccc(F)cc2)nc(=O)c2c1CCC2`, the Potency in [19] was 35.5 µM (active).
For the compound `CC(O)c1cc(C(=O)N[C@@H](C)Cn2ccc(-c3ccc(C#N)c(Cl)c3)n2)n[nH]1` (stereo not given in full), the Potency entry in test [15] and in test [12] was “inactive” in each case.
